An excerpt weighted towards active compounds, which were near 8.7% of everything screened.
Pf growth 96h: P. falciparum growth inhibition at 96 hours; AID 504834; 320,000 compounds, 6.9% hits; Potency, µM (series often up to 28.7 µM), usual class: inhibitors; P. falciparum luciferase reporter growth, 96 h
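96 h incubation, 37 C, 5% CO2, of luciferase-reporter P. falciparum-infected RBCs (2% hematocrit, 0.05% parasitemia final) with test compounds; endpoint luminescence.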
VACV Venus inh: vaccinia inhibition (Venus reporter). Vaccinia virus Venus reporter expression, fluorescence. Potency, µM (top dose mostly 36.5 µM), usual class: inhibitors. 330,000 compounds, 0.46% hits; calls by dose curve; tested in A549 cells; also: nearly all actives have a fitted effect of over 30% in size
AMA1-RON2 inh: inhibitors of Plasmodium falciparum AMA1-RON2 interaction; Potency, µM (series often up to 58.2 µM), usual class: inhibitors; AID 720542; AlphaScreen AMA1-biotinylated RON2 peptide binding; 360,000 compounds, 0.2% hits; also: nearly all actives have a fitted effect of over 45% in size
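AMA1 (3D7) with his tag at 25 nM final met compounds first, then biotinylated RON2 peptide at 25 nM; detection used donor plus acceptor beads, 10 µg/mL apiece, read by AlphaScreen after 30 min at room temperature.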
Pf growth 48h: inhibits P. falciparum growth in the first generation, 48 h. Potency, µM (titrated, usually from 28.7 µM), actives largely listed as inhibitors. 310,000 compounds, 5.9% hits. P. falciparum luciferase growth in erythrocytes, 48 h
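Firefly luciferase activity from engineered P. falciparum reports growth; inhibitors lower the luminescent signal. Cultures contained 2% hematocrit erythrocytes at 0.1% final parasitemia.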
VACV mCherry inh: inhibitors of vaccinia virus infection (mCherry reporter signal). AID 720579. Vaccinia virus mCherry reporter infection, fluorescence. Potency, µM (top dose mostly 36.5 µM), hits mostly inhibitors. 310,000 compounds, 0.63% hits; calls by dose curve; tested in A549 cells; also: nearly all actives have a fitted effect of over 35% in size
Hits are given with their value; . = inactive; ? = inconclusive; / = no result shown; [ ] = dose if it differs, or a comment. Unless noted, calls follow the shape of the dose curve; as a rule, active = well fitted curve in the direction sought with a large enough effect; inconclusive = small, poorly fitted or top-dose-only effect, or another doubt; inactive = no such curve, though single readings can be large; an effect the other way counts as inactive or inconclusive.

SMILES | Pf growth 96h | VACV Venus inh | AMA1-RON2 inh | Pf growth 48h | VACV mCherry inh
O=C1Nc2c(c(=O)[nH]c(=O)n2-c2ccc(Cl)cc2)C1(NS(=O)(=O)c1ccccc1)C(F)(F)F (stereo not given) | / | . | / | / | .
CC(=O)c1sc2nc(C)c3c(c2c1N)CCCC3 | . | . | . | . | .
CCCOC(=O)c1ccc(NC(=O)C2CC(=O)N(c3ccc(C)cc3)C2)cc1 (stereo not given) | / | . | / | / | .
CC(Nc1nc(Nc2ccc(F)cc2)nc(SCC(N)=O)n1)c1ccccc1 (stereo not given) | ? | . | . | ? | .
CCCCC(=O)Nc1ccc(C(=O)OC2CCCCC2)cc1 | / | . | . | 10µM | /
Cn1c(=O)c2c(nc(Br)n2Cc2ccc3ccccc3c2)n(C)c1=O | 5.2µM | / | . | / | /
O=S(=O)(/C(=C/c1ccc(C(F)(F)F)cc1)c1nc2ccccc2[nH]1)c1ccccc1 | 1.7µM | 10µM | . | 4.1µM | 10µM
O=c1cc(-c2ccccc2)[nH]c2cc(Cl)ccc12 | 8.3µM | . | . | 4.7µM | .
CN1CCN(Cc2cc(COCc3ccccc3)c3cccnc3c2O)CC1 | 2.3µM | ? | . | 2.1µM | 28µM
C[C@H](CO)NC(=O)c1[nH]cnc1C(=O)Nc1ccc(CNC(=O)OC(C)(C)C)cc1 | / | . | . | / | .
COc1ccc(-c2nc3ccccc3n2Cc2ccc(C)cc2)cc1 | ? | . | . | ? | /
O=C(NC(=S)Nc1ccccn1)c1ccc(-c2ccccc2)cc1 | ? | . | . | . | 11.2µM
CC(C)c1ccc(NC(=O)C(C)N(c2ccccc2)S(C)(=O)=O)cc1 (stereo not given) | / | . | / | / | .
CC(=O)c1ccc(S(=O)(=O)N(C)CCCC(=O)N2CCN(c3ncccn3)CC2)cc1 | 12µM | . | . | ? | .
CCn1nc(C)c(CNC(=O)C2CCC(=O)N(CCc3ccc(Cl)cc3)C2)c1C (stereo not given) | 9.3µM | / | . | . | /
CC(C)(C)n1nc2c(c1NC(=O)c1cc([N+](=O)[O-])ccc1Cl)CS(=O)(=O)C2 | . | / | . | ? | /
CC(=O)Nc1sc(N/N=C\c2ccccc2Cl)nc1-c1cccs1 | ? | ? | . | ? | 11µM
O=c1cc(-c2ccccc2O)oc2cc(O)ccc12 | / | . | / | / | .
CCN(C(=O)Cn1cc(S(=O)(=O)Cc2ccccc2Cl)c2ccccc21)c1ccccc1 | / | . | / | / | .
Cc1cc(C)cc(N2CC(O)=C(c3nc4ccccc4c(=O)[nH]3)C2=N)c1 | . | . | . | . | .
Cc1cc(-c2c(C)[nH]n(-c3ccccc3)c2=O)n[nH]1 | ? | . | . | . | .
Cc1cc(C)c2c(n1)NCCC2 | / | . | / | / | .
COc1ccc(C(CC(=O)c2ccc(C)cc2)C(C#N)C#N)cc1OC (stereo not given) | . | ? | . | 13.1µM | ?
Cc1ccc(C2=NOC(=O)/C2=C\C=C\c2ccccc2)cc1 | 2.9µM | . | . | . | .
COCCCNC(=O)C(=O)NCCCOC(C)C | 12µM | / | . | . | /
SMILES | Pf growth 96h | VACV Venus inh | AMA1-RON2 inh | Pf growth 48h | VACV mCherry inh
COc1ccc(CN2CCC3(CCC(CNC(=O)c4ccnn4C)O3)CC2)c(C)c1C (stereo not given) | / | . | / | / | .
O=c1cc2nc(-c3ccccc3F)nc(SCc3ccc(Br)cc3)n2[nH]1 | / | . | / | / | .
CCNc1nc2c(c(=O)n(Cc3ccccc3)c(=O)n2C)n1Cc1ccccc1 | . | ? | . | 10µM | /
Cc1nn(C)c2c1c(-c1ccccc1)cc(=O)n2C(C)C(=O)NCc1ccc(F)cc1 (stereo not given) | / | . | / | / | .
Cc1ccc(S(=O)(=O)N(CC(=O)NCCc2ccc(Cl)cc2)c2ccccc2C)cc1 | / | . | / | / | ?
O=C(Nc1ccc(Cl)c(S(=O)(=O)N2CCOCC2)c1)c1cc(-c2ccccn2)nc2ccccc12 | ? | . | . | 11.7µM | .
O=C(c1ccc2c(c1)N(Cc1ccc(Cl)cc1)C(=O)c1ccccc1S2(=O)=O)N1CCCCCC1 | / | . | / | / | .
Cc1ccc(-c2noc(-c3ccc(N4CCOCC4)c([N+](=O)[O-])c3)n2)cc1 | / | . | / | / | .
Cc1ccc(-n2nnnc2SCC(=O)c2c(N)n(C3CC3)c(=O)[nH]c2=O)c(C)c1 | 5.86µM | / | . | 10.4µM | /
Cc1sc2nc(SCC(=O)c3cc(C)n(CC4CCCO4)c3C)n(C(C)C)c(=O)c2c1C (stereo not given) | 8.28µM | . | . | ? | .
CCCN1Cc2cccc(C(=O)Nc3ccc(-c4nc5ccccc5[nH]4)cc3)c2C1=O | . | . | . | 2.3µM | .
CCOCCCn1c(SCC(=O)Nc2cc(C(C)(C)C)nn2-c2ccccc2)nc2ccccc2c1=O | ? | . | .[2.32 µM] | 13.1µM | .
Cc1cccc(NC(=O)CCCCCn2c(=O)[nH]c3ccsc3c2=O)c1 | / | . | / | / | .
Cc1cccc(OCc2nc(CC(=O)Nc3ccc(C)c(C)c3)cs2)c1 | / | . | / | / | .
COc1ccc(S(N)(=O)=O)cc1C(=O)OCCCC(=O)c1ccccc1 | 15µM | / | . | ? | /
Cc1noc(C)c1C(=O)Nc1ccc(C#N)cc1 | . | / | . | . | /
CSC1=NCCN1C(=O)c1ccc(C)cc1 | . | . | . | . | .
O=C(c1cccc([N+](=O)[O-])c1)c1ccccn1 | . | / | . | . | /
Cc1cc(C)c(S(=O)(=O)NCCc2cc3cc(C)c(C)cc3[nH]c2=O)c(C)c1 | / | . | / | / | .
c1coc(CNc2c3c(nc4ncnn24)CCC3)c1 | . | / | . | / | /
CC(NC(=O)c1cccc(N2CCCC2=O)c1)c1ccc2c(c1)OCCO2 (stereo not given) | 12µM | . | . | ? | /
CN(C)c1ccc(/C=C/c2cccc3cc4ccccc4nc23)cc1 | / | 16µM | / | / | 11µM
O=C(Nc1ccc(Cl)c(-c2nc3ccccc3[nH]2)c1)c1ccc2c(c1)OCO2 | ? | ? | . | . | ?
CCOc1ccc(NC(=O)C2=C(C)C(=O)OC23CCC(C)CC3)cc1 (stereo not given) | . | . | . | / | .
CCN(CC(O)CON=C1c2ccccc2-c2ccccc21)S(=O)(=O)c1ccc(C)cc1 (stereo not given) | 2.3µM | . | . | ? | .
SMILES | Pf growth 96h | VACV Venus inh | AMA1-RON2 inh | Pf growth 48h | VACV mCherry inh
Cc1cccc(-n2ncc(C(=O)NC3CCCC3)c2C2CCN(C(=O)OC(C)(C)C)CC2)c1 | ? | / | . | 1.5µM | /
COc1ccc(CCNC(=O)CN2C(=O)COc3ccc(S(=O)(=O)N4CCCC4)cc32)c(OC)c1 | 9.28µM | . | . | . | .
CCCN(CCC)C(=O)CC(c1ccccc1)c1ccco1 (stereo not given) | ? | . | . | 12µM | .
Cc1ccc(C#CC[N+](C)(C)CC#Cc2ccccc2)cc1 | 5.86µM | . | . | 2.33µM | .
CCOC(=O)N1CCN(Cc2ccc3c(c2)CN(C(=O)c2sc(C)nc2C)CCO3)CC1 | / | . | / | / | .
O=c1oc2c(CN3CCCCCC3)c(O)ccc2cc1-c1nc2ccccc2[nH]1 | . | / | / | 2.33µM | /
COc1ccccc1NC(=O)Nc1nn(C)c2cccc(OC)c12 | 12µM | . | . | ? | .
COc1ccc(OC)c(CCNC(=O)CN2C(=O)COc3ccc(S(=O)(=O)N4CCCCCC4)cc32)c1 | / | . | / | / | .

High-throughput results deposited in PubChem BioAssay by National Center for Advancing Translational Sciences (NCATS).
